Vif inh: inhibitors of HIV Vif | actives 0.35% (n = 340,000) | AID 602346 | HEK293T cells, Vif self-association by quenched fluorescence, imaging, 24 h | inhibition, % at 7.49 µM; in the data active means inhibition above about 50%, passing the limit was not always enough
aDG glyco act: increases alpha dystroglycan glycosylation. activation, % at 10 µM. actives 0.22% (n = 360,000). Pro5-aDG cells, alpha-DG glycosylation AlphaScreen (IIH6); 0% Pro5, 100% B10-LARGE cell signal. AID 624168;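 active means activation of at least 8% versus controls, or a plate z-score of at least 8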;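 further: Pro5 are CHO cells carrying HIG-tagged alpha-DG that lacks glycosylation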
ARNT TACC3 PPI: disruptors of human ARNT/TACC3 interaction; AlphaScreen His-ARNT PAS-B/GST-TACC3 binding, luminescence; TACC3 fragment carries E629A point mutation; inhibition, % at 9.99 µM; actives 0.66% (n = 390,000); AID 623870; Q9Y6A5;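 active means mean inhibition of replicates at least 50% and at least half of replicates each reaching 50%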;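 further: 0% = complete ARNT plus TACC3 wells and 100% = ARNT alone without TACC3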
H9c2 protect: modulators protecting cardiomyocytes from myocardial damage. H9c2 cardiomyocytes, H2O2 injury protection, ATPLite, 2 h. protection from H2O2 cell death, % at 20 µM. actives 0.63% (n = 360,000);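 active means compounds giving at least 50% protection of heart cells from peroxide-induced death in the single-dose screen, raw or plate-pattern-corrected value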;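 further: 0% = DMSO wells with peroxide and 100% = DMSO wells without peroxide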
N-glyco inh: N-linked glycosylation inhibition; actives 0.23% (n = 360,000); D54 ERlucT glycosylation luciferase reporter, 24 h; percent of 100 nM tunicamycin response; reporter increase, % at 12.5 µM; AID 588692;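 active means mean luciferase reporter signal, scaled so untreated is 0 and the glycosylation-blocking control 100, at or above a set limit in every replicate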;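 further: luciferase carries N-glycosylation sites so blocking glycosylation raises the light; 0% = median of neutral control wells and 100% = median of 100 nM tunicamycin wells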
aDG conf: alpha-DG glycosylation activation, confirmation | shares compounds with aDG glyco act | Pro5-aDG cells, IIH6 AlphaLISA; scaled to LARGE-overexpressing B10 cells as 100% | activation, % at 10 µM (by protocol) | actives 17% (n = 600) | AID 651671;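 active means activation of at least 7% in one or more replicates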;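 further: cells exposed to compound for two days before detection; 0% = DMSO-treated Pro5 cells and 100% = DMSO-treated B10-LARGE cells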
Active calls of the source: *. Compounds with a hit are over-represented: about 1.7% of the library has one in this group of screens.

How did O=C(O)[C@H]1[C@H](CO)[C@H]2Cn3c(ccc(-c4ccc(F)cc4)c3=O)[C@@H]1N2CC1CCCCC1 do in these assays?
ARNT TACC3 PPI: 0.7

How did O=c1c2ccccc2nc(/C=C/c2ccccn2)n1-c1ccccc1 do in these assays?
Vif inh: -10.9; aDG glyco act: 0.3; ARNT TACC3 PPI: -0.9; H9c2 protect: 19.3; N-glyco inh: -0.4

What do the screens show for `C/C(=N\NC(=O)c1ccncc1)c1c(O)n(Cc2ccccc2)c(=O)[nH]c1=O`?
Vif inh: -0.6; aDG glyco act: 0.1; ARNT TACC3 PPI: 22.5; H9c2 protect: -2.7; N-glyco inh: -1.5

What do the screens show for `CC(C)NC(=O)N1[C@@H]2c3ccc(-c4cccc(C(=O)N(C)C)c4)c(=O)n3C[C@H]1[C@H](CO)[C@H]2C(=O)O`?
ARNT TACC3 PPI: -4.2

How did CC1CCC2[C@@H](C)C(=O)OC3O[C@]4(C)CCC1C32OO4 (stereo not given in full) do in these assays?
Vif inh: -2.5; aDG glyco act: 2.6*; ARNT TACC3 PPI: -2.5; H9c2 protect: -1.5; N-glyco inh: 1.7; aDG conf: -0.2

Results for CCC1(c2ccc(N)cc2)CCC(=O)NC1=O (stereo not given) ?
Vif inh: 0.1; aDG glyco act: 11.8*; ARNT TACC3 PPI: -2.5; H9c2 protect: 13.8; N-glyco inh: 2.6; aDG conf: -1.0

How did FC(F)(F)c1ccc(CNCCc2c[nH]c3ccccc23)cc1 do in these assays?
Vif inh: 2.7; aDG glyco act: 0.1; ARNT TACC3 PPI: -1.4; H9c2 protect: 7.4; N-glyco inh: 2.3

What do the screens show for `CCCNC(=O)Cn1cnc2sc(C(=O)N3CCC4(CC3)OCCO4)c(C)c2c1=O`?
Vif inh: 6.3; aDG glyco act: 13.6*; ARNT TACC3 PPI: -7.5; H9c2 protect: 1.2; N-glyco inh: 2.8; aDG conf: -0.2

Results for COC(=O)C1=C(c2ccc(C(C)=O)cc2)C[C@@H]2CC[C@H]1N2C(=O)NC1CCCCC1 ?
Vif inh: -8.4; aDG glyco act: 7.3*; ARNT TACC3 PPI: 1.8; H9c2 protect: -2.9; N-glyco inh: 7.5; aDG conf: -0.9

Screening data from PubChem.
